{
  "source": "PubChem BioAssay (NCI)",
  "note": "About 83,000 compounds went through this panel and 20% of them were active in at least one assay; those are over-represented in the sample as a whole.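 Interpretation: 100, growth as untreated; towards 0, rising growth inhibition; 0, no net growth; 0 to -100, cell death. Compounds scoring below 10 were considered active.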 Calls of active or inactive are those of the source.",
  "data": [
    {"test_system": "MALME-3M melanoma", "test": "NCI-60 one-dose screen, 48 h (100 = growth as untreated, 0 = no growth, -100 = all killed)", "conditions": "10 µM", "values": [
      {"smiles": "O=C(NO)c1ccc(Cn2ccc3c(Nc4ccccc4)ncnc32)cc1", "growth": "-4.38% (active)"},
      {"smiles": "N#Cc1ccc(-c2nn(-c3ccc(C(=O)O)cc3)cc2CNc2cccc(Br)c2)cc1", "growth": "95.6% (inactive)"},
      {"smiles": "O=C(c1ccc(Cl)cc1)C1[C@H](c2ccccc2Br)[C@@H](c2ccccc2)NC12C(=O)Nc1ccccc12", "note": "(some centres not stated)", "growth": "39.6% (inactive)"},
      {"smiles": "CC1(C)CC[C@]2(C(=O)Nc3ccccc3)CC[C@]3(C)C(=CC[C@@H]4[C@@]5(C)CC[C@H](N)C(C)(C)[C@@H]5CC[C@]43C)[C@H]2C1", "growth": "83.7% (inactive)"},
      {"smiles": "CC(=C(c1ccc(OCCCN(C)C)cc1)c1ccc(OCCCN(C)C)cc1)c1ccccc1", "growth": "-98.6% (active)"},
      {"smiles": "Cc1ccc(/C=C/C(=O)c2ccc(S(=O)(=O)NCCNc3nc(Nc4ccc(F)cc4)nc(N(C)C)n3)cc2)cc1", "growth": "69.1% (inactive)"},
      {"smiles": "COc1ccc(C(=O)Nc2sc3c(c2C#N)CCC(=O)C3)cc1C(F)(F)F", "growth": "-52.3% (active)"},
      {"smiles": "COc1ccc2nc(Cl)c(-c3cc(-c4ccccc4)nc(=S)[nH]3)cc2c1", "growth": "45.3% (inactive)"},
      {"smiles": "Cc1ccc(-c2cc(C(=O)N=Nc3c(O)[nH]c4ccccc34)c3ccccc3n2)cc1", "growth": "36.5% (inactive)"},
      {"smiles": "C#Cc1ccc(S(=O)(=O)Nc2cccc(-c3csc(NC(C)=O)n3)c2)cc1", "growth": "78.7% (inactive)"},
      {"smiles": "CC(C)C1=C[C@@]23CC[C@@H]4[C@](C)(CCC[C@]4(C)C(=O)NCc4ccccc4)[C@H]2C[C@@H]1[C@H]1C(=O)CCC(=O)[C@H]13", "growth": "95.5% (inactive)"},
      {"smiles": "COc1ccc(C(=O)NC(=S)N2CCN(c3ncnc4c3cnn4-c3ccccc3)CC2)cc1", "growth": "57.8% (inactive)"},
      {"smiles": "C[C@H]1[C@H](C)CC[C@]2(COC(=O)CCC(=O)NCC#CCN3CCNCC3)CC[C@]3(C)C(=CC[C@@H]4[C@@]5(C)CCCNC(C)(C)[C@@H]5CC[C@]43C)[C@H]12", "growth": "-38.7% (active)"},
      {"smiles": "CC[C@@]1(O)C(=O)OCc2c1cc1n(c2=O)Cc2c-1nc1cc(F)c(C)c3c1c2[C@@H](N)CC3", "growth": "-55.8% (active)"},
      {"smiles": "Cc1cccc2cc(-c3cc(-c4ccccc4)nc(=S)[nH]3)c(Cl)nc12", "growth": "61% (inactive)"},
      {"smiles": "Cc1ccc(CNC(=O)Cc2ccc3c(c2)CN(C2CCC(=O)NC2=O)C3=O)cc1", "note": "(configuration not stated)", "growth": "-64.1% (active)"},
      {"smiles": "CONC[C@]1(C)C=C2C(=O)[C@](C)(O)C3(CC3)C(C)=C2[C@H]1O", "growth": "-73.5% (active)"},
      {"smiles": "CC1(C)CC[C@]2(C(=O)N3CCOCC3)CC[C@]3(C)C(=CC[C@@H]4[C@@]5(C)CC[C@H](NCO)C(C)(C)[C@@H]5CC[C@]43C)[C@H]2C1", "growth": "-96.6% (active)"},
      {"smiles": "NS(=O)(=O)c1ccc(N=Nc2c(O)n(CC(=O)Nc3ccccc3Br)c3ccccc23)cc1", "growth": "26.5% (inactive)"},
      {"smiles": "CNC(=O)c1cccc(N2CCc3c2ccc(NC(=O)Nc2ccc(N4CCN(C)CC4)c(C(F)(F)F)c2)c3F)c1", "growth": "-96.3% (active)"},
      {"smiles": "O=C(NCCCCC(c1ccc(F)cc1)c1ccc(F)cc1)NCCCc1cccnc1", "growth": "-13% (active)"},
      {"smiles": "CC(=O)Nc1ccc(-c2cn(-c3cccc(C(=O)Nc4ccc(Cl)c(C(F)(F)F)c4)c3)nn2)cn1", "growth": "-89.6% (active)"},
      {"smiles": "CCCS(=O)(=O)c1oc(-c2ccc(F)cc2)nc1S(=O)(=O)c1ccc(F)cc1", "growth": "-98.8% (active)"},
      {"smiles": "O=C(Cn1nc(-c2ccccc2)ccc1=O)NN1C(=O)c2ccccc2C1=O", "growth": "90.1% (inactive)"},
      {"smiles": "CC(=O)NCC1=C(C)C=C2C(=O)[C@](C)(O)C3(CC3)C(C)=C21", "growth": "-96.3% (active)"},
      {"smiles": "CCN1CCN(Cc2ccc(C(=O)Nc3cccc(-c4cn(-c5ccc6oc(=O)ccc6c5)nn4)c3)cc2C(F)(F)F)CC1", "growth": "-100% (active)"},
      {"smiles": "CCOP(=O)(OCC)O[C@H]1CCC(=O)[C@@H]2[C@H]1[C@H]1C[C@@H]3[C@@]4(C)CCCC(C)(C(=O)OC)[C@@H]4CC[C@@]23C=C1C(C)C", "note": "(some centres not stated)", "growth": "86.2% (inactive)"},
      {"smiles": "O=C1Nc2ccc(F)cc2/C1=C/c1cccc(OCc2ccccn2)c1", "growth": "54.1% (inactive)"},
      {"smiles": "CC1=N/C(=C\\c2ccc(N(C)C)cc2)C(=O)N1CCc1ccc(S(N)(=O)=O)cc1", "growth": "93.4% (inactive)"},
      {"smiles": "O=C(Nc1ccc(I)cc1F)c1cc(-c2ccc(F)cc2F)ccc1O", "growth": "-21.4% (active)"},
      {"smiles": "C/C(=N\\NC(N)=S)c1ccc(Nc2nc(SC(C)C)nc(-c3ccccc3)c2C#N)cc1", "growth": "55.7% (inactive)"},
      {"smiles": "COc1ccc2c(c1)N=C(C(=O)O)/C2=C/c1sc(Nc2ccc(O)cc2)nc1O", "growth": "50.7% (inactive)"},
      {"smiles": "COc1cc(-c2nc3cc(Cl)c(Cl)cc3[nH]2)ccc1OCc1nnc(-c2ccc(Br)cc2)o1", "growth": "-78.2% (active)"},
      {"smiles": "Cc1ccc(NC(=O)c2ccc(-n3c(=O)[nH]c4ccccc4c3=O)cc2)cc1", "growth": "84.8% (inactive)"},
      {"smiles": "CC(=C(c1ccc(OCCN2CCCCC2)cc1)c1ccc(OCCN2CCCCC2)cc1)c1ccccc1", "growth": "-99.9% (active)"},
      {"smiles": "CCCCCc1ccc(S(=O)(=O)N(C(C)=O)c2cc(-c3csc(N(C)C(C)=O)n3)ccc2N2CCN(C)CC2)cc1", "growth": "-93.3% (active)"},
      {"smiles": "COc1cc2c3c(n(CCCNC(C)C)c(=O)c2cc1OC)-c1nc2c(cc1C3=O)OCO2", "growth": "-92.3% (active)"}
    ]}
  ]
}
